# PubChem BioAssay (Tox21)
# Records with an inconclusive call do not appear. A number with no mark means an inactive call. Activity calls are given as the source filed them. Calls come from the whole dose curve; as a rule, active = well fitted activation curve with a large enough effect in the repeat runs; inconclusive = weak or mixed curves; inactive = flat fitted curve, though single readings scatter.
# Test: A CellTox Green Cytotoxicity Assay to monitor cytotoxicity in HepG2 cells - 32 hour (AID 1224883); note: nearly all actives have a fitted effect of over 50% in size
# Settings: CellTox Green fluorescence; series mostly up to 76.8 µM; cytotoxicity increase: at the top concentration
# From the text: National Center for Advancing Translational Sciences [NCATS]
# NIH Chemical Genomics Center [NCGC]
# U.S. Environmental Protection Agency [EPA]
# National Institutes of Environmental Health Sciences [NIEHS]
# National Toxicology Program [NTP]
# Cell-based models are critical for drug discovery. Determining the natural cytotoxic effects resulting from test compounds is an essential research activity. A CellTox Green Cytotoxicity Assay to monitor cytotoxicity in real time of continues cell culture during 40 hours of the compound treatment was used to screen Tox21 10K library compounds in HepG2 cells. CellTox Green Cytotoxicity Assay is a nonlytic, homogeneous, biofluorescent method to measure cytotoxicity in cell culture after experimental manipulation. The assay system uses a proprietary asymmetric cyanine dye that is excluded from viable cells but preferentially stains the dead cell's DNA. […] Viable cells produce no appreciable increases in fluorescence. Therefore, the fluorescence signal produced by the binding interaction with dead cell DNA is proportional to cytotoxicity.
# The mixture of HepG2 cell suspension and reagents were dispensed at 600cells/6 ul/well in 1536-well tissue culture treated black solid bottom plates using a Multidrop dispenser. After the assay plates were incubated at a 37 C/5% CO2 incubator for 5 hours, 23 nL of compounds dissolved in DMSO, positive and negative controls was transferred to the assay plate by a pintool work station. The plates were incubated at 37 C for 40 hours. The fluorescence intensity were measured at 0h, 8h, 16h, 24h, 32h and 40h time points using ViewLux plate reader during compound treatment.
# % is set by controls: 0 for no effect and ±100 for the full control effect; potency is the fitted concentration of half-maximal effect.
Structure (SMILES),Potency,cytotoxicity increase
C=C(C)C(=O)[O][Sn]([CH2]CCC)([CH2]CCC)[CH2]CCC,0.616 µM (active),
CCNc1nc(NC(C)C(C)C)nc(SC)n1 (stereo not given),,1.09%
CC(C)c1c(CN(C)C(C)Cc2ccccc2)n(C)n(-c2ccccc2)c1=O (stereo not given),,18.6% [at 35.3 µM]
O=[N+]([O-])c1ccc(CCl)cc1,,0.233%
ClCBr,,-10.9%
COc1ccc(Cc2nccc3cc(OC)c(OC)cc23)cc1OC,,23.4% [at 35.3 µM]
CCCC[N+]1(C)CCCC1 (tested in a mixture with another compound),,2.34%
O=C(Cl)c1ccccc1F,,-2.96%
CN1CCc2cc(Cl)c(O)cc2[C@H]2c3ccccc3CC[C@@H]21,,-0.761% [at 35.3 µM]
CNC(=O)Oc1cc(C)cc(C(C)C)c1,,-5.65%
CC(C)C(Br)C(=O)NC(N)=O (stereo not given),,7.42% [at 35.3 µM]
O=c1[nH]c(Cl)c(Cl)cc1Cl,,2.27%
Cc1ccn2nc(S(=O)(=O)Nc3c(F)cccc3F)nc2n1,,-8.41%
Nc1cc(Cl)ccc1Cl,,-0.524%
COC(=O)c1ccccc1S(=O)(=O)NC(=O)Nc1nc(C)nc(OC)n1,,-1.4%
CNN,,-1.85%
COCCC#N,,0.145%
CSC(=O)c1c(C(F)F)nc(C(F)(F)F)c(C(=O)SC)c1CC(C)C,,4.13%
O=S(=O)(O)F,,-3.64%
O=C1C[C@@H]2OCC=C3CN4CC[C@]56c7ccccc7N1[C@H]5[C@H]2[C@H]3C[C@H]46,,16% [at 35.3 µM]

Structure (SMILES),Potency,cytotoxicity increase
Clc1cc(Cl)c(-c2cc(Cl)c(Cl)cc2Cl)cc1Cl,,-5.04% [at 35.3 µM]
ClC(Cl)C(Cl)(Cl)Cl,,3.51%
CN1[C@@H]2CC[C@H]1CC(O)C2 (stereo not given in full),,-18.4%
O=S(=O)(NS(=O)(=O)C(F)(F)F)C(F)(F)F,48.9 µM (active),
CSC(C)(C)/C=N/O,,-1.61%
CCN(CC)CCc1c[nH]c2ccccc12,,6.46%
CC(=O)[O-].CC(=O)[O-].CC(=O)[O-].[Sb+3],,-22.1% [at 2.72 µM]
Cc1c([N+](=O)[O-])cc2c(c1[N+](=O)[O-])C(C)(C)CC2(C)C,,-10.8%
CCC(C)Nc1c([N+](=O)[O-])cc(C(C)(C)C)cc1[N+](=O)[O-] (stereo not given),,1.13%
CCCCC(CC)COC(=O)c1ccccc1C(=O)OCC(CC)CCCC (stereo not given),,1.6%
Oc1cccc(Cl)c1Cl,,-3.75%
CCC(OC(C)=O)C(CC(C)NC)(c1ccccc1)c1ccccc1 (stereo not given),55.4 µM (active),
Cc1ccc2cc3c(ccc4ccccc43)c3c2c1CC3,6.93 µM (active),
c1ccc2c(c1)cc1ccc3cccc4ccc2c1c34,7.05 µM (active),
ClC1(Cl)C2(Cl)C3(Cl)C4(Cl)C(Cl)(Cl)C5(Cl)C3(Cl)C1(Cl)C5(Cl)C24Cl (stereo not given),,2.41%
CCC1COC(Cn2cncn2)(c2ccc(Cl)cc2Cl)O1 (stereo not given),,31.5%
O=C(NC(=O)c1c(F)cccc1F)Nc1ccc(Oc2ccc(C(F)(F)F)cc2Cl)cc1F,,-10.2%
N#Cc1ccc(N(CC(N)=O)CC(F)(F)F)cc1C(F)(F)F,,-21.8%
[O]=[Cr](=[O])([OH])[O][Cr](=[O])(=[O])[OH],12.4 µM (active),
CC(=O)[O-].CC(=O)[O-].O.O.[Zn+2],,0.499%
